# M1 antag: human CHRM1 antagonism. P11229. CHO-K1 hM1, Fluo-8 calcium fluorescence, ACh EC80 antagonist. inhibition, % at 3 µM. actives 1.3% (n = 360,000). AID 588852;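 active = percent inhibition above its own plate's cutoff, namely the mean of that plate's compound wells plus 3 SD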;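 also: peak over basal fluorescence ratio during 140 s after agonist addition; 0% = ACh EC80 plus DMSO and 100% = DMSO alone without agonist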
# Target sequence (P11229 whole entry, looked up): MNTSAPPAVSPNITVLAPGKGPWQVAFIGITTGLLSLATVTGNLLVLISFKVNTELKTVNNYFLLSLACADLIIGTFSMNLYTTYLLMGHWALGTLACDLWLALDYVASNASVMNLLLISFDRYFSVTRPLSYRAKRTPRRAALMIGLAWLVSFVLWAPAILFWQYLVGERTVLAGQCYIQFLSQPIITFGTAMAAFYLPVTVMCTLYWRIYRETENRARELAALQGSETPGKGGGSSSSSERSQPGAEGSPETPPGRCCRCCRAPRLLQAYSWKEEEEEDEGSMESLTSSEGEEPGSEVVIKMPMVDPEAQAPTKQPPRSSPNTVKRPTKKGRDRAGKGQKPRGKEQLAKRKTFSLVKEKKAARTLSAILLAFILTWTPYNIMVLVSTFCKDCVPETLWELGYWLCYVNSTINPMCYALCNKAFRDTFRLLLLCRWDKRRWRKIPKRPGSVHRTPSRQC
# M1 PAM parental: nonselective activator or artifact in parental CHO-K1 calcium assay; activation, % at 3 µM; ATP EC20, Fluo-8 calcium fluorescence; 0% at ATP EC20, 100% at ATP max; actives 0.02% (n = 360,000);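 active = activation above the run cutoff, the mean activation of all test compounds plus 3 SD, cut at about 40% in these data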;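 also: peak over basal fluorescence ratio in a 140 s read after ATP addition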
# CHRM1 agonist: activates human CHRM1 receptor | activation, % at 3 µM | CHO-K1 hM1, Fluo-8 calcium fluorescence, agonist mode; 0% DMSO, 100% acetylcholine EC100 | actives 0.33% (n = 360,000) | P11229;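 active = activation above the run's mean compound activation plus 3 SD, cut at about 16% in these data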;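 also: peak over basal fluorescence ratio within a 140 s kinetic read after compound addition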
# M1 PAM: positive allosteric modulators of human M1 muscarinic receptor; activation, % at 3 µM; CHO-K1 hM1, Fluo-8 calcium fluorescence, ACh EC20; 0% = ACh EC20, 100% = maximal ACh; actives 0.088% (n = 360,000); P11229; AID 588819; in the data active = activation above about 19%, passing the limit was not always enough
# M1 ag parental: nonselective activator or artifact in parental CHO-K1 cells. Fluo-8 calcium fluorescence; scaled to maximal ATP response, vehicle zero. activation, % at 3 µM. actives 0.48% (n = 360,000); in the data active = activation above about 15%;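 also: untransfected CHO-K1 host cells lacking M1 receptor as counterscreen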
# CHO-K1 Ca antag: M1 antagonist counterscreen hit in parental CHO-K1 cells; actives 0.6% (n = 360,000); inhibition, % at 3 µM; ATP-induced calcium, Fluo-8 fluorescence;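 active = inhibition above a per-plate cutoff, the plate's mean sample inhibition plus 3 SD, cut at about 24% in these data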;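 also: 0% = DMSO plus EC80 ATP and 100% = DMSO alone without ATP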
# * = called active by the depositor. Rows were chosen to be rich in hits. Some 2.4% of all compounds tested hit in one or more screens of this group.
SMILES,M1 antag,M1 PAM parental,CHRM1 agonist,M1 PAM,M1 ag parental,CHO-K1 Ca antag
COc1ccc(CCC(C)N2CCC(Oc3ccc(C(=O)N4CCCC4)cc3)CC2)cc1 (stereo unspecified),67*,-4,-6,-21,2,-8
O=S(=O)(O)c1cc(O)ccc1O,-24,5,35*,-9,1,0
CC1CCC(C(C)C)C(OCC(O)C[N+]2(C)CCCCC2)C1 (stereo unspecified),76*,-6,-6,-23,0,0
COc1ccc(-c2c[n+]3c(n2-c2ccccc2)SCC3)cc1,62*,11,-9,-23,0,-6
COc1ccc(Cl)cc1NC(=O)CN(C)C1CCCCC1,11,8,-6,-8,1,2
NC(=O)C1CCN(C(=O)CN2CCc3ccccc32)CC1,-30,20,6,7,0,-14
O=C(CCN1C(=O)C2C3C=CC(C3)C2C1=O)NCCN1CCCc2ccccc21 (stereo unspecified),-25,20,-4,4,1,-3
O=C(Nc1nc(-c2ccc(F)c(F)c2)cs1)c1cc([N+](=O)[O-])ccc1N1CCOCC1,-4,12,-3,6,2,-14
CCN1CCc2c(sc(NC(=O)Nc3ccc(Cl)c(Cl)c3)c2C(N)=O)C1,63*,-10,114*,-19,95*,59*
CCCCCCCCCn1c2c(c(=N)c3c1CCC3)CCCC2,49*,-2,-1,-25,12,38*
CCc1n[nH]c(=S)n1/N=C/c1c(O)ccc2ccccc12,-28,7,4,22,0,-1
COc1cc2c(C#CCCCO)c(-c3ccsc3)oc(=O)c2cc1OC,0,19,-9,-1,2,-15
COc1cccc(C2SCC(=O)N2c2ccc(C)cc2)c1OC (stereo unspecified),58*,16,-11,-27,0,-8
COc1cc2c(cc1OC)[C@H](C)N(C(=S)Nc1ccc(F)cc1)CC2,13,9,-4,-4,5,-1
COC(=O)C1=C(C)N(Cc2ccccc2)C(=NCc2ccccc2)N[C@H]1c1ccccc1,16,6,-6,0,16*,9
Cc1cccc(Oc2ncc(-c3ccc(Cl)cc3)cn2)c1,-15,13,-2,9,-1,3
COc1cc(C2C3=C(COC3=O)Oc3cc4c(cc32)OCO4)ccc1OC(C)=O (stereo unspecified),-4,15,-5,1,1,-14
COc1ccccc1CN(Cc1cc2c(C)ccc(C)c2[nH]c1=O)Cc1nnnn1Cc1ccco1,-2,-2,-4,2,0,13
O=C(c1ccc(F)cc1)C1CCN(C(=O)c2ccccc2)CC1,-4,-13,0,0,0,14
Cn1c(=O)c(NCCc2ccccc2)c2c3c(cccc31)C(=O)c1ccccc1-2,80*,-7,166*,-20,124*,70*
CC(C)CC1(C)NC(=O)N(CCN2C(=O)c3ccccc3C2=O)C1=O (stereo unspecified),-7,3,1,9,0,-19
CCOC(=O)c1cnc2c(CC)cccc2c1NCCN1CCOCC1,64*,-11,-9,-26,0,23
CCN(CC)CCNC(=O)c1ccc(Cl)c(S(=O)(=O)Nc2ccc(Cl)cc2)c1,-3,18,-7,0,1,-13
O=C(N/N=C/c1cn(-c2cccs2)nc1-c1ccccc1)c1ccccc1O,8,-7,-3,-11,13,29*
COCC(=O)n1nc(-c2ccccc2)nc1NCc1cccs1,14,14,-4,1,2,-14
COc1ccccc1NS(=O)(=O)c1cccc(C(=O)NCC(c2ccccc2OC)N2CCCC2)c1 (stereo unspecified),42*,-5,-7,-20,1,-13
CCCCCCCCCCCCCCCC[n+]1cccc(C(=O)N(CC)CC)c1,57*,15,-3,-23,0,-11
COc1ccc2c(COC(=O)CNS(=O)(=O)c3ccccc3)cc(=O)oc2c1,5,7,-4,0,2,-13
O=c1nc(SCc2ccc(Cl)cc2)nc(-c2ccccc2)[nH]1,1,11,-5,2,0,-4

# From PubChem
